# Source: paper PMC5540273 (PLoS ONE, 2017)
# Experiments:
# Details in all cases: concentration: 1 μM, replicates: in singlicate; n = 1
# [1] = tested on: LCK
# [2] = tested on: LIMK1
# [3] = tested on: LIMK2
# [4] = tested on: T1, LKB1
# T1 construct: gene STK11
# [5] = tested on: T2, LOK
# T2 construct: gene STK10
# [6] = tested on: LRRK2
# [7] = tested on: LTK
# [8] = tested on: LYN
# [9] = tested on: T3, LZK
# T3 construct: gene MAP3K13
# [10] = tested on: MAK
# 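Further: KINOMEscan kinase panel screen.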
Compound,%Inh [1],%Inh [2],%Inh [3],%Inh [4],%Inh [5],%Inh [6],%Inh [7],%Inh [8],%Inh [9],%Inh [10]
COc1cc(Nc2nccc(N3CCC(NS(=O)(=O)c4ccc(NC(C)=O)cc4)CC3)n2)cc(OC)c1OC [GSK1379825],18%,93%,100%,0%,2%,29%,0%,56%,27%,61%
O=C(O)C(F)(F)F.O=c1[nH]ccc2nc(N[C@@H]3CCNC3)nc(Nc3ccc4c(c3)S(=O)(=O)CC4)c12 [GSK2181306],40%,0%,0%,2%,97.2%,94.5%,29%,7%,6%,93.5%
NCCC(NC(=O)c1cc(Br)c(-c2ccnc3[nH]ccc23)s1)c1ccccc1.O=C(O)C(F)(F)F.O=C(O)C(F)(F)F (centres unmarked) [GSK1307810],12%,12%,30%,29%,0%,14%,0%,7%,30%,30%
Cn1cc(-c2ccc3c(c2)CCN3C(=O)Cc2cc(F)cc(C(F)(F)F)c2)c2c(N)ncnc21 [GSK2635225],62%,0%,0%,16%,84%,0%,18%,26%,3%,26%
Cc1ccc(C)c(NC(=O)Nc2ccc(C)c(-c3ccc(C(=O)Nc4ccncc4)cc3)c2)c1 [GSK1398473],47%,25%,2%,0%,0%,0%,0%,17%,0%,65%
CC(C)c1nc(-c2cccc(NS(=O)(=O)c3c(F)cccc3F)c2)c(-c2ccnc(Nc3ccc(N4CCOCC4)nc3)n2)s1.Cl [GSK1723980],99.7%,100%,100%,4%,99.1%,18%,0%,97.8%,52%,70%
c1ccc(Oc2ccc(Nc3ccnc4cc(-c5ccc(CN6CCCCC6)o5)ccc34)cc2)nc1 [GW567143],88%,0%,0%,6%,39%,35%,0%,6%,12%,4%
Cl.Cl.NC(CNC(=O)c1cc(Br)c(-c2ccnc3[nH]ccc23)s1)c1ccccc1 (centres unmarked) [GSK1322949],3%,0%,0%,69%,0%,31%,0%,0%,7%,19%
COC(=O)Nc1nc2cc(Oc3ccc(NC(=O)Nc4cccc(SC)c4)cc3)ccc2[nH]1.Cl [GW697999],68%,0%,4%,17%,99.4%,18%,0%,24%,23%,14%
Cc1ccc(-c2ccc3occ(-c4ccc(S(C)=O)cc4)c3c2)nn1 (centres unmarked),0%,0%,0%,0%,0%,0%,0%,1%,1%,0%
CN(c1ccc(NC(=O)Nc2cccc(Cl)c2)cc1)c1ccnc(N)n1.Cl [GW830707],7%,0%,0%,20%,97.8%,66%,12%,0%,0%,11%
COc1cccc(NC(=O)NCCNc2ccnc(Nc3ccc(F)cc3)n2)c1 [GSK1379879],6%,0%,18%,6%,0%,0%,0%,0%,11%,56%
O=C(Nc1n[nH]c2nc(-c3ccccc3O)ccc12)C1CC1 [SB-711880],37%,0%,0%,22%,77%,0%,0%,0%,20%,16%
CC(C)(C)c1ccc(C(=O)Nc2cn3cc(-n4ccnc4)ccc3n2)cc1,0%,0%,10%,0%,0%,12%,0%,10%,0%,18%
